According to PubChem BioAssay AID1479146 (National Center for Advancing Translational Sciences (NCATS), 2020):
Inconclusive results are not listed. Active and inactive are the calls of the source. Calls follow the shape of the full dose curve.

experiment: Confirmatory qHTS for Huh7 cytotoxicity: counterscreen for inhibitors of MERS-S pseudo-typed particle cell entry; details: viability; series mostly up to 57.1 µM; activity change, negative = cytotoxicity: at the top concentration

SMILES | activity change, negative = cytotoxicity | Potency
CCCCc1oc2ccccc2c1C(=O)c1cc(I)c(OCCN(CC)CC)c(I)c1 | -7.39% (inactive) | 
Cc1cn([C@H]2C[C@H](N=[N+]=[N-])[C@@H](CO)O2)c(=O)[nH]c1=O | -4.83% (inactive) | 
C[C@]12CC[C@H](O)C[C@H]1CCC1C2CC[C@]2(C)[C@@H](c3ccc(=O)oc3)C[C@H]3O[C@]132 (stereo not given in full) |  | 15.2 µM (active)
COc1cc([C@@H]2c3cc4c(cc3C(O[C@@H]3O[C@@H]5CO[C@@H](c6cccs6)OC5[C@H](O)[C@H]3O)C3COC(=O)[C@@H]32)OCO4)cc(OC)c1O (stereo not given in full) |  | 5.41 µM (active)
COc1cccc2c1C(=O)c1c(O)c3c(c(O)c1C2=O)C[C@@](O)(C(=O)CO)CC3OC1CC(N2CCOC(OC)C2)C(O)C(C)O1 (stereo not given in full) |  | 0.136 µM (active)
Cc1nnc2n1-c1sc(CCc3ccc(CC(C)C)cc3)cc1C(c1ccccc1Cl)=NC2C (stereo not given) | -18.8% (inactive) | 
CCn1cc(C(=O)O)c(=O)c2cc(F)c(N3CCNC(C)C3)c(F)c21 (stereo not given) | 0% (inactive) | 
CCc1c2c(nc3ccc(OC(=O)N4CCC(N5CCCCC5)CC4)cc13)-c1cc3c(c(=O)n1C2)COC(=O)[C@]3(O)CC | 0% (inactive) | 
CCCCCCNC(=O)n1cc(F)c(=O)[nH]c1=O | -9.95% (inactive) | 
CCN(CC)CCNC(=O)c1c(C)[nH]c(/C=C2\C(=O)Nc3ccc(F)cc32)c1C |  | 27.1 µM (active)
O=C(Nc1ccc([N+](=O)[O-])cc1Cl)c1cc(Cl)ccc1O |  | 3.83 µM (active)
CC(C)C[C@H](NC(=O)[C@H](CCc1ccccc1)NC(=O)CN1CCOCC1)C(=O)N[C@@H](Cc1ccccc1)C(=O)N[C@@H](CC(C)C)C(=O)[C@@]1(C)CO1 |  | 0.192 µM (active)
CN(C)CCC=C1c2ccccc2C(C)(C)c2ccccc21 | -3.85% (inactive) | 
CCCCCCOC(=O)NC(=N)c1ccc(NCc2nc3cc(C(=O)N(CCC(=O)OCC)c4ccccn4)ccc3n2C)cc1 | 0% (inactive) | 
C/C=C(/C)C(=O)O[C@H]1C(C)=CC23C(=O)C(C=C(CO)[C@@H](O)[C@]12O)[C@H]1[C@@H](C[C@H]3C)C1(C)C (stereo not given in full) | -30.5% (inactive) | 
